# Most compounds without a hit are left out; they make up all but 9.3% or so of the library.
# NPC1 promoter act: activators of NPC1 promoter; Potency, µM (top dose mostly 9.22 µM), for inactives: top-dose activation, most hits filed as activators; Huh7 NPC1 promoter luciferase reporter, 24 h; AID 485313; actives 2.4% (n = 320,000); also: % of control where 0% means no effect; nearly all actives have a fitted effect of over 60% in size
#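 Cells: Huh7 expressing luciferase under the NPC1 promoter, 1500/well. Seeded 2 h, compound added, incubated 24 h at 37 °C. Luciferase reagent, 10 min ambient, then luminescence.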
# ELG1 DNA repair: blocks ELG1-dependent DNA repair in HEK293T cells. actives 2.3% (n = 330,000). Potency, µM (highest dose often 46.1 µM), for inactives: at the top dose activity change, negative = inhibition, actives largely listed as inhibitors. AID 504467. HEK293T ELG1-luciferase reporter, luminescence, 16 h; DNA damage induced by 5-fluorouridine; also: % is scaled to controls: 0 for no effect and ±100 for the full control effect; nearly all actives have a fitted effect of over 55% in size
#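 Overnight (16 hr) co-exposure of 2,000 cells/well to 5-fluorouridine and compound at 37 °C preceded detection. Luciferase was quantified via ONE-Glo luminescence; loss of signal denotes inhibition.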
# FLuc counter: firefly luciferase modulation, counter-screen for miR-21 project | P08659 | purified FLuc, Km substrates, luminescence inhibition | Potency, µM (highest dose often 57.5 µM), inactives show top-dose activity change, negative = inhibition, hits mostly inhibitors | actives 6.9% (n = 360,000);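 also: plate controls were vehicle for no effect and reference inhibitor for full effect; nearly all actives have a fitted effect of over 55% in size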
# Target sequence (P08659 whole entry, looked up): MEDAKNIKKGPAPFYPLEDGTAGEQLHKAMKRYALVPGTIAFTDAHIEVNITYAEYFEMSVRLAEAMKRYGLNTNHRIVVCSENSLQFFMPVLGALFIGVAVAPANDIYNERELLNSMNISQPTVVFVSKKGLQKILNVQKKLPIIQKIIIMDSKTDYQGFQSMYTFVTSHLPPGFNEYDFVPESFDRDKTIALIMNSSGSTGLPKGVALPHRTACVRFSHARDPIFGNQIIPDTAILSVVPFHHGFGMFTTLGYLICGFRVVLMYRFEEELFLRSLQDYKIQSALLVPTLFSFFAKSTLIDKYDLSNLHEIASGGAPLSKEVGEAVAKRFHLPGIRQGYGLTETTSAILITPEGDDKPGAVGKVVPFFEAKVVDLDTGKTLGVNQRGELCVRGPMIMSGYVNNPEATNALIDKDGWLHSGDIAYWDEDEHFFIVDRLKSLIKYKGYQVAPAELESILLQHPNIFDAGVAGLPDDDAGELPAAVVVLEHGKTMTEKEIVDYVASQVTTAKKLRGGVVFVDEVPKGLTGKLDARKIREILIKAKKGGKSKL
#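 Purified P. pyralis luciferase (10nM final) with 10uM D-luciferin and 10uM ATP (Km levels) in 50mM Tris acetate pH 7.5, 10mM Mg acetate, 0.01% Tween-20, 0.05% BSA; qHTS 6-point titration, ~60 µM downward; luminescence read.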
# SMN2 splice enh: SMN2 splice variant enhancement | Potency, µM (series often up to 46.1 µM), for inactives: top-dose activity change, positive = activation, usual class: activators | HEK293 SMN2-luciferase splicing reporter, luminescence, 30-36 h | actives 2.8% (n = 210,000); also: % of control where 0% means no effect; nearly all actives have a fitted effect of over 55% in size
#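 HEK293 cells carry an SMN2 minigene-luciferase reporter in which exon 7 inclusion puts luciferase in frame. Cells were seeded at 2000 cells/well, attached for 10-12 hours, then exposed to compounds for 30-36 hours at 37C before ONE-Glo luminescence.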
# Rab9 prom act: Rab9 promoter activation | Huh7 Rab9 promoter-luciferase reporter, luminescence, 24 h | Potency, µM (doses to about 9.22 µM), for the others: top-dose activation, negative = inhibition, most hits filed as activators | actives 2.8% (n = 320,000) | AID 485297; also: % of control where 0% means no effect; nearly all actives have a fitted effect of over 60% in size
#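 Using Huh7 cells stably transfected with Rab9 promoter–luciferase, compounds were incubated 24 h at 37 °C, 5% CO2; luciferase luminescence was read 10 min after reagent addition.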
# ELG1 genotoxic: induces genotoxicity in HEK293T cells with luciferase-tagged ELG1; HEK293T ELG1-luciferase reporter, luminescence, 16 h; Potency, µM (top dose mostly 46 µM), without a hit: at the top dose activity change, positive = activation, most hits filed as activators; actives 1.3% (n = 330,000); also: % of control where 0% means no effect; nearly all actives have a fitted effect of over 60% in size
#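 Genotoxic stress is detected as increased luminescence from luciferase-tagged ELG1 in HEK293T cells, measured with ONE-Glo after a 16 hr treatment at 37 °C.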
# * marks the source's active call; other numbers are inactive results; ? = inconclusive; · = no result given; [ ] = dose if it differs, or a comment. Calls follow the shape of the dose curve; as a rule, active = well fitted curve in the direction sought with a large enough effect; inconclusive = small, poorly fitted or top-dose-only effect, or another doubt; inactive = no such curve, though single readings can be large; an effect the other way counts as inactive or inconclusive. Potency is read from the fitted curve at half-maximal effect.
SMILES,NPC1 promoter act,ELG1 DNA repair,FLuc counter,SMN2 splice enh,Rab9 prom act,ELG1 genotoxic
CCc1ccc(S(=O)(=O)Nc2ccc(-c3ccc(N4CCCC4)nn3)cc2)cc1,·,·,1.0%,·,·,·
CCOC(=O)C1CC2CC(C1)CN(C(=O)C1CCCCC1)C2 (configuration not stated),-27.2%,8.6%,-1.6%,-5.5%,-1.6%,-0.1%
Cc1ccc(S(=O)(=O)C(CNC(=O)C(=O)NCCc2ccc(Cl)cc2)c2cccs2)cc1 (configuration not stated),·,·,-10.3%,·,·,·
CN(CC(=O)N1CCN(c2ccccn2)CC1)S(=O)(=O)c1ccc2ccccc2c1,-1.9%,10.3µM*,-1.0%,22.4%,-2.1%,-17.3%
Nc1nc(CSc2ncccn2)nc(Nc2ccccc2)n1,4.47µM*,?,23.9µM*,14.1µM*,3.98µM*,?
Cc1ccc(/C=N/N2CCN(c3ccccn3)CC2)cc1,29.5%,?,9.53µM*,17.7%,?,?
CN(C)c1ccc(/C=N/n2ncc3ccccc32)cc1,23.5%,?,10.7µM*,8.91µM*,?,?
COc1ccc(-c2cc(C(=O)NN3CCOCC3)c3ccccc3n2)cc1OC,-3.7%,?,?,·,3.0%,1.5%
CCOc1ccc(NC(=O)CN(c2ccc(OC)c(OC)c2)S(=O)(=O)c2ccc(C)cc2)cc1,-9.7%,?,-1.7%,·,7.9%,-1.8%
COc1cccc2cc(-c3csc(NC(=O)CCC(=O)NCCCN4CCC(C)CC4)n3)c(=O)oc12,1.41µM*,?,9.53µM*,·,0.708µM*,?
COc1ccc(C(=O)NCCc2csc(-c3ccc(Cl)cc3)n2)cc1,·,·,12µM*,·,·,·
CC(C)CCN(Cc1ccco1)C(=O)Cn1ncc2c([nH]c3ccccc32)c1=O,·,·,-18.4%,·,·,·
Cc1c(Cl)cccc1NC(=O)C1CCN(c2ncnc3c2nc2n3CCCCC2)CC1,·,·,-8.4%,·,·,·
COc1ccccc1C1CCN(C(=O)c2ccco2)CC1,0.2%,-2.7%,-3.6%,·,1.3%,-3.2%
COc1cccc2cc(C(=O)c3ccccc3)oc12,?,?,9.53µM*,?,3.55µM*,?
CC1CCN(C(=O)COC(=O)c2n[nH]c3ccccc23)CC1,3.55µM*,?,?,?,3.16µM*,?
CC1=NN(c2ccc([N+](=O)[O-])cc2)C(=O)/C1=C\N(C)C,-0.9%,?,10.7µM*,4.6%,1.8%,?
CCCCCn1c(CN2CCN(Cc3ccccc3)CC2)nc2c1c(=O)n(C)c(=O)n2C,-3.3%,20.6µM*,1.7%,-13.6%,1.0%,-6.8%
CN1CCN(C(=O)c2cc(-c3cccc(Cl)c3)on2)CC1,?,?,?,·,6.31µM*,11.1%
Cc1ccc(SCn2nnc3ccccc3c2=O)c(C)c1,?,?,19µM*,15.8µM*,2.51µM*,?
Nc1ncnc(NCc2ccc(F)cc2)c1[N+](=O)[O-],-2.1%,8.2µM*,-0.3%,-14.8%,-2.5%,-15.9%
CCOC(=O)C1=C(OCc2ccc(Cl)cc2)C2C=C(C)C=CC2N=C1 (configuration not stated),-0.4%,16.4µM*,-2.1%,11.0%,3.5%,-5.6%
Cc1ccc(CNC(=O)Nc2cccs2)cc1,?,?,12µM*,15.8µM*,?,14.3%
COc1ccc(Cl)c2sc(NC(=O)C3=COCCO3)nc12,21.7%,?,?,·,-5.0%,?
O=C(CC(=O)c1ccccc1)c1ccccc1,·,·,·,12.6µM*,·,·
SMILES,NPC1 promoter act,ELG1 DNA repair,FLuc counter,SMN2 splice enh,Rab9 prom act,ELG1 genotoxic
CC(C)CC(=O)c1c(O)c(C=O)c(O)c2c1O[C@@]1(C)[C@@H](C2)C[C@H]2C[C@@H]1C2(C)C,·,?,·,·,·,0.1%
Cc1ccc(OCC(=O)Nc2ccc(Cl)cc2)c([N+](=O)[O-])n1,2.82µM*,?,·,·,?,?
CCOC(=O)c1sc2nc(NC(=O)C(C)(C)C)sc2c1C,0.891µM*,?,2.69µM*,?,1.26µM*,2.59µM*
O=C(NCCc1ccccc1)c1cnc2n(c1=O)CCS2,?,?,?,?,2.24µM*,?
O=C(CCC1CCCC1)Nc1cccc(Cc2ccncc2)c1,-2.4%,2.4%,-17.3%,6.7%,-4.7%,0.1%
C(=C\c1ccccc1)/C=N/Nc1nc(N2CCOCC2)nc(N2CCOCC2)n1,1.5%,-23.8%,2.2%,-4.0%,-7.1%,-0.6%
Cc1cc(C(=O)Nc2ccccc2C(=O)O)c(C)o1,-1.8%,-5.6%,23.9µM*,·,1.2%,2.7%
Oc1ccccc1-c1nc(NCc2ccco2)c2ccccc2n1,0.3%,-17.0%,0.9%[2.3 µM],5.1%,0.7%,0.0%
Cc1cc(C(=O)NC2CCCN(Cc3ccccc3F)C2)n[nH]1 (configuration not stated),-0.2%,10.7%,3.2%,·,-5.7%,0.2%
O=S(=O)(Nc1cccc(-c2ccc(N3CCCCCC3)nn2)c1)c1ccccc1,·,·,7.57µM*,·,·,·
N=c1c2c3c(sc2nc2n1CCCCC2)CCCCC3,?,?,16.9µM*,6.4%,?,?
CCOC(=O)N1CCN(c2nc(-c3ccc(OC)cc3)no2)CC1,?,?,16.9µM*,-25.7%,20.5%,-0.7%
CCOC(=O)c1[nH]c2ccc(OC)cc2c1NC(=S)N1CCN(c2cccc(C)c2C)CC1,-7.6%,13µM*,-0.2%,-4.2%,0.7%,-4.8%
O=C(NCc1ccco1)c1c2c(nc3ccccc13)CCC2,-3.8%,-5.2%,-17.7%,-12.2%,-5.2%,0.6%
Cc1cccc(NC(=O)c2ccc(COc3ccc4ccccc4c3)o2)n1,13.6%,-7.2%,?,·,4.5%,-0.6%
O=C1OC(CO)CN1Cc1ccccc1 (configuration not stated),-3.3%,5.5%,-0.5%,·,-2.3%,-0.9%
Cn1c(=O)[nH]c(=O)c2c1nc(N1CCN(c3ccccc3)CC1)n2CCSc1ncccn1,-2.8%,?,7.7%,7.6%,-2.3%,-3.5%
O=C(Nc1ccc(N2CCCCC2)c(Cl)c1)c1cccnc1,2.82µM*,?,12µM*,12.6µM*,2.82µM*,?

# Assay outcomes from PubChem BioAssay.
